A549 tox: A549 cytotoxicity, counter-screen for Nrf2 inhibitors | A549 ARE-Fluc cells, CellTiter-Fluor viability, 18-24 h | Potency, µM (doses to about 46 µM), most hits filed as inhibitors | 390,000 compounds, 0.16% hits | AID 504648
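A549 ARE-Fluc cells in 5% FBS OPTI-MEM, 5000 cells/well, rested 2 h then exposed to compounds in concentration-response for 18-24 h at 37 °C. Viability by CellTiter-Fluor fluorescence (Ex 405/Em 525) after 30 min; luciferase luminescence (BugLite, 15 min, RT) read afterwards.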
Nrf2 inh: Nrf2 pathway inhibition; A549 ARE-Fluc reporter, luciferase luminescence, 18-24 h; Potency, µM (titrated, usually from 46 µM), actives largely listed as inhibitors; 360,000 compounds, 2.1% hits; also: nearly all actives have a fitted effect of over 60% in size
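Nrf2 activity is the BugLite luminescence, read 15 min after reagent at room temperature, following CellTiter-Fluor cytotoxicity readout (30 min, 37C). Compound titrations were applied for 18-24 h to 5000 A549 ARE_Fluc cells/well in 5% FBS OPTI-MEM.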
rTrxR1 inhibitor: blocks rat thioredoxin reductase 1 | O89049 | recombinant rTrxR1, NADPH fluorescence consumption, selenite substrate | Potency, µM (top dose mostly 114 µM), actives largely listed as inhibitors | 390,000 compounds, 1% hits; also: nearly all actives have a fitted effect of over 65% in size
Target sequence (O89049 whole entry, looked up): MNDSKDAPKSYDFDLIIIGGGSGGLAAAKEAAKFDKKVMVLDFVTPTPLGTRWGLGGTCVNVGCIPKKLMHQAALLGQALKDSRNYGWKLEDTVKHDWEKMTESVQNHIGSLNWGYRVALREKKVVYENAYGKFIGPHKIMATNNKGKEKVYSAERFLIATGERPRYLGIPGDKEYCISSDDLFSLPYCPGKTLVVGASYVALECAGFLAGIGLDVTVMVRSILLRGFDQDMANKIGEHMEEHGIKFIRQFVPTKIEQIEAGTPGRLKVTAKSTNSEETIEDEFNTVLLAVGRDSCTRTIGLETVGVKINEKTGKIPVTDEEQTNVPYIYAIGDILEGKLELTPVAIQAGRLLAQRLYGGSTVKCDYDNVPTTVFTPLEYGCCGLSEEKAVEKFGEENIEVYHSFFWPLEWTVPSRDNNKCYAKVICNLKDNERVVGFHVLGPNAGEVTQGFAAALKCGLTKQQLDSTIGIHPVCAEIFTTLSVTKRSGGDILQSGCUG
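Rat TrxR1 (90 nM in the dispensed reagent) was pre-reduced with 400 uM NADPH for 5 min at room temperature, then incubated with compound for 15 min. After 400 uM selenite was added, NADPH fluorescence (Ex 340/Em 450 nm) was followed for 8 min.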
GALK inhibitor: galactokinase (human) inhibition. P51570. Purified GALK, Kinase-Glo residual ATP luminescence. 270,000 compounds, 0.007% hits. AID 1868. Potency, µM (doses to about 57.5 µM), hits mostly inhibitors
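5 nM enzyme, 35 uM ATP, 100 uM galactose, 20 mM HEPES pH8.0, 5 mM MgCl2; 1 h RT; residual ATP by Kinase-Glo Plus luminescence, qHTS format.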
TrxR1 substrate: substrates of rat thioredoxin reductase 1 | O89049 | purified TrxR1 substrate turnover, NADPH consumption readout | Potency, µM (top dose mostly 114 µM) | 390,000 compounds, 0.01% hits; also: nearly all actives have a fitted effect of over 50% in size
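Rat TrxR1, dispensed at 90 nM, was prereduced with 400 uM NADPH (final) for 5 min at ~22 deg C, then incubated with compound 15 min before 400 uM selenite. A first-read NADPH fluorescence drop versus no-compound background flagged substrates.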
Nrf2 activator: activates Nrf2 signaling. 410,000 compounds, 0.31% hits. Potency, µM (doses to about 46.1 µM), usual class: activators. AREc32 ARE-luciferase reporter (MCF7-derived line), luminescence, 24 h; also: nearly all actives have a fitted effect of over 65% in size
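AREc32_Fluc, 1000 cells/well, OPTI-MEM + 5% FBS, o/n 37 deg C 5% CO2; 23 nL cpd by pin tool, 24 hr; Steady-Glo 30 min RT, luminescence.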
Hits are given with their value; - = inactive; ? = inconclusive; . = no result shown; [ ] = another dose, or the depositor's remark. A selection: hits, their analogues and other compounds. The true share with any hit is near 3%. Calls follow the shape of the dose curve; as a rule, active = well fitted curve in the direction sought with a large enough effect; inconclusive = small, poorly fitted or top-dose-only effect, or another doubt; inactive = no such curve, though single readings can be large; an effect the other way counts as inactive or inconclusive.

SMILES | A549 tox | Nrf2 inh | rTrxR1 inhibitor | GALK inhibitor | TrxR1 substrate | Nrf2 activator
COc1ccc(CC(=O)Nc2ccc(-c3cn4cccc(C)c4n3)cc2)cc1OC | - | 7.3µM | - | - | - | -
O=C(CSc1nnc(-c2c[nH]c3ccccc23)o1)N1c2ccccc2CCc2ccccc21 | - | 11.6µM | - | - | - | -
Cc1ccc(COC(=O)c2cccc(S(=O)(=O)N3CCCCCC3)c2)cc1 | - | - | - | . | - | -
CCN(CC)S(=O)(=O)c1ccc(C(=O)Nc2nc3c(Cl)cc(Cl)cc3s2)cc1 | ? | . | - | . | - | -
Cc1ccc2c(=O)cc(C(=O)Nc3ccc(S(=O)(=O)Nc4nc(C)cc(C)n4)cc3)oc2c1 | - | - | - | . | - | -
CCCc1ccc(OC(C)c2nc(-c3ccc(-n4cccc4)cc3)no2)cc1 (stereo not given) | - | 23.1µM | - | . | - | -
Cc1ccccc1Cn1c(=O)n(Cc2ccco2)c(=O)c2sc3ccccc3c21 | - | - | ? | . | - | -
CC1Cc2ccccc2N1C(=O)CSc1nnc(-c2ccccc2Cl)o1 (stereo not given) | - | - | - | . | - | 1.78µM
CCOC(=O)c1ccc(NC(=O)Cn2nc(SC)c(S(=O)(=O)c3ccc(Cl)cc3)c2N)cc1 | - | ? | - | . | - | -
COc1cc(C=C2Cc3ccccc3C2=O)cc(OC)c1OC | . | . | . | . | . | 7.1µM
Cn1c(SCC(=O)N/N=C/C=C/c2ccco2)nc2ccccc21 | - | - | 45µM | - | - | ?
O=c1c2c(-c3ccc(Cl)cc3)ccnc2[nH]n1-c1ccccc1 | - | - | - | . | - | -
Cc1c(C(=O)Nc2ccc(F)cc2F)sc2nc3n(c(=O)c12)N=C(c1ccccc1)CS3 | - | . | - | . | - | -
C=C1C(=O)[C@@]23[C@H](O)C[C@@H]4C(C)(C)CC[C@H](O)[C@@]4(C)[C@@H]2CC[C@@H]1[C@H]3O | ? | 18µM | 14µM | . | - | -
CCNC(=S)N(CCc1cccc(C)c1)Cc1cc2cc(OC)c(OC)cc2[nH]c1=O | - | 23.1µM | - | . | - | -
CCOC(=O)COc1c(Cl)cc(/C=C2\N=C(C)OC2=O)cc1OC | - | - | 14µM | . | - | -
COc1ccccc1NC(=O)C1CCN(S(=O)(=O)c2ccc3c(c2)CC(C)N3C(C)=O)CC1 (stereo not given) | - | ? | - | - | - | -
COc1cc2nc(N3CCCN(C)CC3)nc(N3CCN(C)CC3)c2cc1OC | . | . | - | . | - | .
CCSc1nnc(NC(=O)CSc2nc3c(c(=O)n2C)SC(C)C3)s1 (stereo not given) | - | ? | - | - | - | -
CCOC(=O)c1ccccc1NC(=O)CN1CCCN(Cc2cc(C)ccc2C)S1(=O)=O | - | - | - | . | - | -
CCN(CC)CCCNC(=O)CCc1c(C)nc2c(c1C)c(=O)n(C)c(=O)n2C | - | - | - | . | - | -
COc1ccc([N+](=O)[O-])cc1NC(=O)C(C)Sc1ccc(C)cc1 (stereo not given) | - | 18µM | - | - | - | -
COc1ccc(CCNc2nc(C)nc3c2oc2ccccc23)cc1OC | ? | 18.4µM | - | - | - | -
COc1ccc(-c2nc(C)c(CCNC(=O)c3ccc(F)c(F)c3)s2)cc1 | - | . | - | . | - | -
NC(=O)c1ccsc1NC(=O)c1ccc(S(=O)(=O)N2CCCc3ccccc32)cc1 | ? | 18µM | - | . | - | -
SMILES | A549 tox | Nrf2 inh | rTrxR1 inhibitor | GALK inhibitor | TrxR1 substrate | Nrf2 activator
O=C(COc1ccccc1C(=O)Nc1ccccc1)Nc1cccc(Br)c1 | . | . | - | . | - | .
O=C(Nc1ccc(S(=O)(=O)NCCc2ccccc2)cc1)c1ccncc1 | - | 20.6µM | - | - | - | -
CN(C)CCN(C(=O)CCS(=O)(=O)c1ccccc1)c1nc2cc3c(cc2s1)OCO3 | - | - | - | - | - | -
COc1ccc(CCNC(=O)c2cccc(S(=O)(=O)N3CCCC3)c2)cc1OC | - | - | - | . | - | -
Cc1ccc(NS(=O)(=O)c2ccc3c(c2)CCC(=O)N3)cc1F | - | - | . | . | . | .
Cc1ccc(-c2csc3nc(C)n(N)c(=O)c23)o1 | - | ? | - | - | - | -
CCN(CC)CC(=O)c1c(C)n(C)c2ccc(OC)cc12 | . | . | - | . | - | .
CCOc1ccc(S(=O)(=O)N2CCN(S(=O)(=O)c3ccc(C(C)=O)cc3)CC2)cc1 | - | - | - | - | - | -
CCc1ccc(-c2nc3c(=O)n(C)c(=O)nc-3n(CC)n2)cc1 | ? | 14.6µM | - | . | 35.5µM | .
CCOC(=O)CSC1=NC(=O)CS1 | - | - | 14µM | - | - | -
COc1ccc([N+](=O)[O-])c(S(=O)(=O)c2ccccc2)n1 | ? | ? | ? | - | - | -
Cc1cccc(NCc2ccc(N(C)C)cc2)n1 | - | ? | - | - | - | -
COc1ccc(-c2cc3ccc(OC(C)C(=O)O)cc3oc2=O)cc1 (stereo not given) | - | - | 71µM | - | - | -
CCCCCCC(=O)N/N=C/c1ccc(Br)cc1 | - | - | - | - | - | -
Cc1ccc(NS(=O)(=O)c2ccc3c(c2)N(C)CCO3)cc1 | - | 26µM | - | - | - | -
COc1ccc(NC(=S)Nc2ccc(C)c(S(=O)(=O)N3CCCCC3)c2)cc1 | . | . | . | - | . | .
Cc1cccc(NC(=O)c2cccc(S(=O)(=O)N(C)c3ccccc3)c2)n1 | ? | 15µM | - | . | - | -
Cc1cccc(CS(=O)(=O)c2ncc(Cl)c(C(=O)Nc3nnc(C(C)C)s3)n2)c1 | ? | - | 25µM | - | - | -
O=C(COc1ccc(F)cc1)Nc1ccc2nc(SCc3ccccc3)sc2c1 | - | - | - | . | - | -
Cc1cc2c(s1)c1cnn(Cc3ccc(F)cc3Cl)c(=O)c1n2C | - | - | . | . | . | .
COc1ccc(CN(C)C(=O)c2cccc(S(=O)(=O)N3CCCc4ccccc43)c2)c(OC)c1OC | ? | 23.1µM | - | . | - | -
O=C(c1ccc(S(=O)(=O)c2ccccc2Cl)c([N+](=O)[O-])c1)N1CCN(Cc2ccccc2)CC1 | ? | 18.4µM | ? | - | - | -
COc1ccc(NC(=O)Cn2c3ncccc3c(=O)n2-c2ccc(C)c(C)c2)c(OC)c1 | - | - | - | . | - | -
COc1cc2c(cc1OC)CN(CC(=O)Nc1ccc(C)c(S(=O)(=O)N3CCOCC3)c1)CC2 | - | - | - | - | - | -
Cc1ccc(C)c(NC(=O)CN(C)C(=O)c2cccc(S(=O)(=O)N3CCN(Cc4ccccc4)CC3)c2)c1 | - | 11.6µM | - | - | - | -
O=S(Cc1ccc(Br)cc1)Cc1nnc(SCc2ccc(Cl)cc2)n1-c1ccccc1 (stereo not given) | ? | 16.4µM | - | - | - | -
